Here are results for nine compounds from PubChem BioAssay.

A short description of assay [1]: small molecules captured by biotinylated probe aFSTL3 – biochemical, small-molecule microarray, fluorescence 635/667, stem cell growth factor project, primary screen (AID 1064).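 Note: measures binding of the biotinylated anti-FSTL3 antibody to printed compounds.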 The conditions noted are these: higher = more signal.
Assay [2] in a line: binders from COS7 lysate, DM2A8 probe, primary screen, torsin A project, cell lysate, small-molecule microarray, fluorescence 635/667 (AID 1065). As to conditions: higher = more signal, COS7 lysate expressing mutant human TOR1A.
Assay [3] in a line: small molecules captured by biotinylated probe aFGF2 – biochemical, small-molecule microarray, fluorescence 635/667, stem cell growth factor project, primary screen (AID 1067).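 Note: measures binding of biotinylated aFGF2 protein to printed compounds on slides; z-score merges feature fluorescence and signal-to-noise across triplicate slides.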 The conditions noted are these: higher = more signal.
Assay [4] is described as follows: small molecules captured by biotinylated probe aFGF10 – biochemical, small-molecule microarray, fluorescence 635/667, stem cell growth factor project, primary screen (AID 1071).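 Note: score merges 667 nm spot intensity and signal to noise from triplicate slides.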 The conditions noted are these: higher = more signal.
Assay [5] addresses Neurogenic locus notch homolog protein 2 (Homo sapiens) (UniProt Q04721). Description: small molecules binding Notch2 protein – biochemical, small-molecule microarray, 635 nm fluorescence, stem cell growth factors, primary screen (AID 1073). The conditions noted are these: higher = more signal.
Assay [6] concerns the target Pro-neuregulin-1, membrane-bound isoform (Homo sapiens) (UniProt Q02297). Briefly: small molecules binding neuregulin-1 protein – biochemical, small-molecule microarray, fluorescence 635/667, psychiatric disease protein project, primary screen (AID 1075).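 Note: score combines 667 nm spot fluorescence with signal to noise.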 As to conditions: NRG1 binding, 635 nm fluorescence, higher = more signal.
For assay [7], the system named is Neuregulin-1 EGF-like domain. Briefly: small molecules binding NRG1 EGF domain – biochemical, small-molecule microarray, 635 nm fluorescence, primary screen (AID 1081).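 Note: binding of the protein to compounds printed on small-molecule microarray slides.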 As to conditions: higher = more signal.
Assay [8] can be described thus: FRG1 expression reporter modulators in myotubes – cell-based, C2C12 myotubes, firefly/Renilla luciferase, luminescence, FRG1 inhibition for FSHD, primary screen (AID 1084). The conditions noted are these: FRG1 promoter luciferase, higher = more signal, called active from +8 up or from −8 down.
Assay [9] in a line: small molecules captured by biotinylated probe aFST – biochemical, small-molecule microarray, fluorescence 635/667, stem cell growth factor project, primary screen (AID 1086).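 Note: score merges 667 nm fluorescence with signal-to-noise of each printed compound spot.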 The conditions noted are these: higher = more signal.
Assay [10] in a line: binders of probe aHhip on microarray, primary screen, stem cell growth factor project, biochemical, small-molecule microarray, fluorescence 635/667 (AID 1087).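 Note: score merges spot fluorescence at 667nm with spot signal to noise ratio.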 The conditions noted are these: higher = more signal.
Assay [11] has as its system PRMT1 (protein arginine N-methyltransferase 1). Description: small molecules binding arginine methyltransferase PRMT1 – biochemical, small-molecule microarray, 635 nm fluorescence, primary screen (AID 1088).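 Note: binding of Prmt1 protein to compounds spotted on small-molecule microarray slides.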 As to conditions: higher = more signal.
Assay [12] can be described thus: growth effects on S. cerevisiae YJM789 – YJM789 clinical isolate, OD600, 24 h, basal, primary screen (AID 1089).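 Note: growth of clinical yeast isolate S. cerevisiae YJM 789 seeded 1000 cells per well; test concentration not given here.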 As to conditions: higher = more signal, called active from +8 up or from −8 down.
Assay [13] can be described thus: S. pombe growth modifiers, basal conditions – strain 972, OD600, 24 h, no modulator, primary screen (AID 1090).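 Note: basal condition with compound alone and no growth modifier present; test concentration not given here.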 As to conditions: S. pombe 972 growth, higher = more signal, called active from +8 up or from −8 down.
Assay [14] is described as follows: budding yeast growth modifiers under rapamycin – strain BY4716, OD600, 96 h, primary screen (AID 1091). Note: test concentration not given here. As to conditions: S. cerevisiae BY4716 + rapamycin, higher = more signal, called active from +8 up or from −8 down.
Assay [15] concerns the target Torsin-1A-interacting protein 2 (Homo sapiens) (UniProt Q8NFQ8). Description: small molecules binding lysate-expressed LULL1 – cell lysate, human LULL1 lysate, 635/667 nm fluorescence, primary screen (AID 1092).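 Note: probe is lysate of COS7 cells overexpressing human LULL1; score merges per-feature 667 nm fluorescence with signal-to-noise.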 As to conditions: small-molecule microarray, hLULL1 lysate binding, 635 nm fluorescence; higher = more signal.
A short description of assay [16]: optical density change of DRC41 E. coli – strain DRC41, OD650, 24 h, E. coli filamentation project, primary screen (AID 1093).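 Note: MC1000 strain lacking acrAB efflux and sulA so SOS filamentation is blocked; test concentration not given here.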 The conditions noted are these: E. coli DRC41 growth, higher = more signal, called active from +8 up or from −8 down.
Assay [17] in a line: probe aLefty2 binding to arrayed compounds – biochemical, biotinylated probe, 635/667 nm fluorescence, primary screen (AID 1094).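 Note: score merges spot fluorescence near 667 nm with spot signal-to-noise ratio.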 The conditions noted are these: small-molecule microarray, higher = more signal.
In assay [18] the test system is Noggin (protein binding on small-molecule microarray). Description: small molecules binding Noggin protein – biochemical, 635/667 nm fluorescence, primary screen (AID 1095).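 Note: score merges 667 nm feature fluorescence with signal to noise over triplicate slides.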 As to conditions: 635 nm fluorescence, higher = more signal.
For assay [19], the target named is Neurogenic locus notch homolog protein 3 (Homo sapiens) (UniProt Q9UM47). Briefly: small molecules binding NOTCH3 protein – biochemical, 635/667 nm fluorescence, primary screen (AID 1096). The conditions noted are these: small-molecule microarray, 635 nm fluorescence, higher = more signal.
Assay [20] in a line: probe aEGFR binding to arrayed compounds – biochemical, biotinylated probe, 635/667 nm fluorescence, primary screen (AID 1097).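 Note: probe is a biotinylated anti-EGFR antibody binding compounds printed on slides; score combines fluorescence near 667 nm and signal to noise of each spot.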 As to conditions: small-molecule microarray, higher = more signal.

The source made the active and inactive calls.

Neurogenic locus notch homolog protein 2 (Homo sapiens), sequence (Q04721 whole entry, looked up, canonical isoform): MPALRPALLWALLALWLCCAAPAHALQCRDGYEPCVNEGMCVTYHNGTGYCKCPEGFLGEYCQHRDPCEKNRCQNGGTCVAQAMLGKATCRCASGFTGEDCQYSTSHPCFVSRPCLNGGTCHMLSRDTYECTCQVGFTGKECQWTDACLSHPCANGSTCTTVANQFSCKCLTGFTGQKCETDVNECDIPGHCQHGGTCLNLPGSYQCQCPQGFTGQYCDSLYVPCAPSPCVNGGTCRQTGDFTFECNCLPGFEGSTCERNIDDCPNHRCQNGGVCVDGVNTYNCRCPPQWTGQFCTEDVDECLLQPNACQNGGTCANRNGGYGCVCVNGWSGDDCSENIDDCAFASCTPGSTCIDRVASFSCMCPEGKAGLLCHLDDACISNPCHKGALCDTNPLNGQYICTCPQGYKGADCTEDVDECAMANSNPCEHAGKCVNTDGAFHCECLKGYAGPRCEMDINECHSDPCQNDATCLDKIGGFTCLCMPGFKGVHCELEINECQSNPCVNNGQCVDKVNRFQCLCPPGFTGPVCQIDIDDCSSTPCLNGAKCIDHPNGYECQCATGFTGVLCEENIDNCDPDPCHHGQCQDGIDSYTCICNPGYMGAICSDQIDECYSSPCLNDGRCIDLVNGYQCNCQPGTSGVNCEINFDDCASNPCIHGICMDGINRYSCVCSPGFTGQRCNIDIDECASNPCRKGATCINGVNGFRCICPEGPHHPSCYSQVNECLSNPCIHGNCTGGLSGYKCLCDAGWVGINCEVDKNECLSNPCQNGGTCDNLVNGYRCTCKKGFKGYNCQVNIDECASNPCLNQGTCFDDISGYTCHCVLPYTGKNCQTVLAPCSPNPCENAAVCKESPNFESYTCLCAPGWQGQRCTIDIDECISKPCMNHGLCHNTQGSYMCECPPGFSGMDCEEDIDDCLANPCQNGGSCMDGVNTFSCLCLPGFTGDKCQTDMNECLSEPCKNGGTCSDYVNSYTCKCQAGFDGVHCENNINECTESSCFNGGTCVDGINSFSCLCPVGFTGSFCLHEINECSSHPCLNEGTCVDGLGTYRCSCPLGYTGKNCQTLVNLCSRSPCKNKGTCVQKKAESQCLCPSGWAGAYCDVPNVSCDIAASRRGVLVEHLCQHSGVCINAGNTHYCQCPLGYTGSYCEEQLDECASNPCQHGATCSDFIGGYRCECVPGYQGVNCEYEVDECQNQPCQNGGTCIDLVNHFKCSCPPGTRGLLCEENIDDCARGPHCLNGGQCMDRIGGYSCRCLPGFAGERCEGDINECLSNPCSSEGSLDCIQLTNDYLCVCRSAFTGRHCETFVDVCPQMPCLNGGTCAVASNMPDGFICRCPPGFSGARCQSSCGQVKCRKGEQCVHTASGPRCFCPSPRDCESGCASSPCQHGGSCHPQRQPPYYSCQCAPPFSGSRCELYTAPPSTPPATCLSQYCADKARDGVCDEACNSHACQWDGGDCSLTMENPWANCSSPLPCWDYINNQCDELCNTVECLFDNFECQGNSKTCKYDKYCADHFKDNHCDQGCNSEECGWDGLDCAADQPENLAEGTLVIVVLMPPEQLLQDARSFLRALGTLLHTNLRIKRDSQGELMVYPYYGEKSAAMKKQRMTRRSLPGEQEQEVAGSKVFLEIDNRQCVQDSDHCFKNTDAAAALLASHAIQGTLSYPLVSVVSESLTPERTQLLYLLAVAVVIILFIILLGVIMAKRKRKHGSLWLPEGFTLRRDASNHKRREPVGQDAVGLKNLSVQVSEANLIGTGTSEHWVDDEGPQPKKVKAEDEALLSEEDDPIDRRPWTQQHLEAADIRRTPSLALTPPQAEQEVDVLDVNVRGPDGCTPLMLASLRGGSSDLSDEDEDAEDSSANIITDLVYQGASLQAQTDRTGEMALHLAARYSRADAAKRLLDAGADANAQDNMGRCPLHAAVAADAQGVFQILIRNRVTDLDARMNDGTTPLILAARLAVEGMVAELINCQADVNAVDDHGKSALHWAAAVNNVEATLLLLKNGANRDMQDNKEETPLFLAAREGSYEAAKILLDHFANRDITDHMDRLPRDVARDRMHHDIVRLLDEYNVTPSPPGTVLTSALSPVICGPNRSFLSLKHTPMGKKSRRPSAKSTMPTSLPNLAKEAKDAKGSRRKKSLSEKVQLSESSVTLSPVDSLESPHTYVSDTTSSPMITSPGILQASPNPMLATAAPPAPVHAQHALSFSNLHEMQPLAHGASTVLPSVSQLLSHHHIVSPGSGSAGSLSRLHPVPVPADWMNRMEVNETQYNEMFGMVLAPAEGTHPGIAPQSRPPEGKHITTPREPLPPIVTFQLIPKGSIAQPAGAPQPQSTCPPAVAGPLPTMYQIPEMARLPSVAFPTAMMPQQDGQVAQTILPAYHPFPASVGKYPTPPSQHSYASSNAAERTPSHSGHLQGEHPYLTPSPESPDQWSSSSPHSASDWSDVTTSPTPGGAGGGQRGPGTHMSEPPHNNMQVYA
Neurogenic locus notch homolog protein 3 (Homo sapiens), sequence (Q9UM47 whole entry, looked up): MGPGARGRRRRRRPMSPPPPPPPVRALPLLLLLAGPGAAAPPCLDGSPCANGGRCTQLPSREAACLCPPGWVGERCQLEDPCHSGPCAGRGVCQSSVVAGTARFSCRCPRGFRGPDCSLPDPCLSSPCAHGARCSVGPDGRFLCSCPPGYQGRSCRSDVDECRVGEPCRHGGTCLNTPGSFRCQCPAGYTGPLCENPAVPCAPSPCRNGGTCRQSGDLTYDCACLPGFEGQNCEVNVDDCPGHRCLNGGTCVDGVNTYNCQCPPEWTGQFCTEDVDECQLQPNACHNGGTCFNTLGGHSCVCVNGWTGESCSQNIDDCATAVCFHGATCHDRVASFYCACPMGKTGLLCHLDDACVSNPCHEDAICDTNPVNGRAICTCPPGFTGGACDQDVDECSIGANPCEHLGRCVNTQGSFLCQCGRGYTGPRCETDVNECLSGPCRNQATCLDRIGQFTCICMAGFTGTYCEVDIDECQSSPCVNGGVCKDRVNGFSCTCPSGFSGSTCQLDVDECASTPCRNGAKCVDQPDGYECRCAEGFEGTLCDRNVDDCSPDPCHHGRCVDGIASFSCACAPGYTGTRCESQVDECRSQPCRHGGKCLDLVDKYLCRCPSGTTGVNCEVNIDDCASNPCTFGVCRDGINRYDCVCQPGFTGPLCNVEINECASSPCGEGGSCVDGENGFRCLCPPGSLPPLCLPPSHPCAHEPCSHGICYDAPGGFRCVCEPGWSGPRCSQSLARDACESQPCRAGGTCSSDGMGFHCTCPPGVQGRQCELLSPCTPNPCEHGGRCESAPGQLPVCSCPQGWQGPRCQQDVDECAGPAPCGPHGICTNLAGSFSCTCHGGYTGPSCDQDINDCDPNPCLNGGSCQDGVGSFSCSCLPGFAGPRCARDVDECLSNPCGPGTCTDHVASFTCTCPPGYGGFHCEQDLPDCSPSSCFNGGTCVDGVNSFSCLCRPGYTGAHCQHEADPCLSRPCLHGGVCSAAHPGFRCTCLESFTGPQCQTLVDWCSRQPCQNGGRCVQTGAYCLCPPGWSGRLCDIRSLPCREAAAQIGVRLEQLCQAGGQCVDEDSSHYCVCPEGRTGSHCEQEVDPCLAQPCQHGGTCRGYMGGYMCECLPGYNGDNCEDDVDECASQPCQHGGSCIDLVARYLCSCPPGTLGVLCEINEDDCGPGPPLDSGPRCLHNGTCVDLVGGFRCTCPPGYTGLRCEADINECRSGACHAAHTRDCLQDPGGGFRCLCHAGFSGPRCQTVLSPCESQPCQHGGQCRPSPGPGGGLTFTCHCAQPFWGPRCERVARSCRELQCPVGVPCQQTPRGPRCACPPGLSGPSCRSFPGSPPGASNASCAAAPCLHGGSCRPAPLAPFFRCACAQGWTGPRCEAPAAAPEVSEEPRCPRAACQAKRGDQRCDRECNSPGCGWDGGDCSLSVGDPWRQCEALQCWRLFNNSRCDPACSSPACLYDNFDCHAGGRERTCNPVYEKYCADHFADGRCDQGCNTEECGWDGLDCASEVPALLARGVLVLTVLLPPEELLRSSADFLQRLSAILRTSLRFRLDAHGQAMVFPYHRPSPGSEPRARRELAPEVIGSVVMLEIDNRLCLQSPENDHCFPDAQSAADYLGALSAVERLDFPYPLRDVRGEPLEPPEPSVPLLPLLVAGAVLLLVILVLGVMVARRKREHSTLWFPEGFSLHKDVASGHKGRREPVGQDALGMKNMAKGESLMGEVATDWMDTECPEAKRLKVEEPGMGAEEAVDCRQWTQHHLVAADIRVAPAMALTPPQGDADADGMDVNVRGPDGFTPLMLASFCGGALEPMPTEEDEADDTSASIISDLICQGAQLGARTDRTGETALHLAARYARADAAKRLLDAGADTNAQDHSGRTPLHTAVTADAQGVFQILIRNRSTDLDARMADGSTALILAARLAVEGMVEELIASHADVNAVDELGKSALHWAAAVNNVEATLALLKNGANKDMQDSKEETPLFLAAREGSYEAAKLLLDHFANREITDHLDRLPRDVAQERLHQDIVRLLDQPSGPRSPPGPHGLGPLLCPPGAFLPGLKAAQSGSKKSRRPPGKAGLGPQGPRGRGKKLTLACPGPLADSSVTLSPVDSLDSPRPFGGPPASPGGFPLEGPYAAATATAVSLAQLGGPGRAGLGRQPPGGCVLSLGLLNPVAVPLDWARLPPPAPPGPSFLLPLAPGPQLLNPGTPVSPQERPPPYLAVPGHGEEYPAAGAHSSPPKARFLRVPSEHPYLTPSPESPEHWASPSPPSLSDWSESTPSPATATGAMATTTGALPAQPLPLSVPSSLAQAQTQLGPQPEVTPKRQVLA

Consider `O=C1N(Cc2ccccc2)Cc2ccccc2C[C@@]12COC(c1ccc(OCCCO)cc1)=N2`, for which the composite z-score is 1.18 in assay [1]; 0.455 in assay [2]; -0.0428 in [3]; -0.0784 in [4]; -0.0568 in [5]; 0.605 in assay [6]. The composite z-score is 1.21 in [7]; 0.419 in [9]; 0.369 in assay [10]; 1.38 in assay [11]; 1.79 in [15]; 0.363 in assay [17]. The composite z-score in assay [18] was 0.0489; in assay [19] it was 0.117; in assay [20] it was -0.0315. In addition, the z-score in [8] is -1.58 (inactive); in [12] it was 1.92 (inactive); in assay [13] it was -1.05 (inactive); in assay [14], 6.73 (inactive); in [16], 0.615 (inactive).

`COCCCNC(=O)[C@@]1(c2ccc([N+](=O)[O-])cc2)CC(=O)N(C2CCCCC2)[C@@H]1c1ccc(CO)cc1I`: the composite z-score is 0.234 in assay [1]; 1.2 in assay [2]; 0.0247 in assay [3]; 0.0624 in assay [4]; -0.161 in assay [5]; 0.944 in assay [6]. The composite z-score in assay [7] is 1.31; in [9], -0.0119; in assay [10], 0.259; in assay [11], 1.54; in assay [15], 0.83; in [17], 0.0561. Moreover, the composite z-score in assay [18] was 0.39; in assay [19], 0.0429; in [20] it was -0.0967. The z-score was -1.27 (inactive) in assay [8]; -0.307 (inactive) in [12]; -0.314 (inactive) in [13]; -0.0938 (inactive) in assay [14]; 0.556 (inactive) in assay [16].

Regarding `COC(=O)[C@@]1(Cc2ccc(OC)cc2)[C@@H]2[C@@H](CC(=O)[C@H]2CC(=O)C(=O)N(C)C)CN1C(=O)c1ccccc1`, the composite z-score worked out at 2.09 in assay [1]; 0.496 in assay [2]; 0.81 in assay [3]; 1.2 in assay [4]; 1.78 in assay [5]; 1.69 in [6]. Besides, the composite z-score turned out to be 1.06 in assay [7]; 2.67 in [9]; 0.357 in assay [10]; 0.707 in [11]; 3.24 in assay [15]; 1.11 in assay [17]. Moreover, the composite z-score in [18] was -0.458; in assay [19], 1.01; in assay [20], 0.766. The z-score in [8] was -0.224 (inactive); in assay [12], -0.0616 (inactive); in assay [13], 1.61 (inactive); in assay [14], 3.34 (inactive); in [16], -0.163 (inactive).

Turning to `C=CCNC(=O)[C@@H]1[C@H]2C(=O)O[C@H](c3ccccc3)[C@H](c3ccccc3)N2[C@H](c2ccc(O)cc2)[C@@]12C(=O)N(C(=O)OCCOC)c1ccc(C#CCC(C(=O)OC)C(=O)OC)cc12`, the composite z-score in assay [1] was -0.292; in [2] it was 1.27; in [3], 0.048; in [4] it was 0.769; in [5], 1.14; in assay [6], 0.946. The composite z-score in assay [7] is 1.18; in assay [9], 0.884; in assay [10], 0.0266; in assay [11] it was 1.5; in assay [15] it was 2.11; in assay [17], -0.156. For the same compound, the composite z-score in assay [18] was 1.03; in assay [19], 0.959; in assay [20], -0.027. For the same compound, the z-score in [8] was -0.614 (inactive); in assay [12] it was 1.03 (inactive); in [13], 0.405 (inactive); in [14], 0.624 (inactive); in assay [16] it was 1.19 (inactive).

With `C=C(C(=O)CC[C@@H](OC(=O)c1ccccc1-c1ccccc1C(=O)O)c1cccc(OCCO)c1)C(C)C`, the composite z-score was -0.308 in assay [1]; 2.23 in assay [2]; -0.0577 in assay [3]; 1.22 in [4]; 0.234 in [5]; 0.535 in [6]. The composite z-score in assay [7] was -0.141; in assay [9], -0.156; in [10], 0.154; in [11], 1.46; in assay [15] it was -0.104; in assay [17], -0.118. The composite z-score in [18] is 0.782; in assay [19] it was 0.164; in [20], -0.182. Also, the z-score is 0.345 (inactive) in assay [8]; 0.433 (inactive) in [12]; -0.0072 (inactive) in assay [13]; -0.641 (inactive) in assay [14]; 0.355 (inactive) in assay [16].

As to `O=C1O[C@H](c2ccccc2)[C@H](c2ccccc2)N2[C@H]1[C@@H](C(=O)N1CCN(c3ncccn3)CC1)[C@]1(C(=O)Nc3ccc(C#CC4(O)CCCCCC4)cc31)[C@H]2c1ccc(O)cc1`, the composite z-score was 0.406 in [1]; 2.01 in assay [2]; -0.0125 in assay [3]; 1.04 in [4]; 0.607 in assay [5]; 1.54 in [6]. For the same compound, the composite z-score is 1.28 in assay [7]; 0.0718 in assay [9]; -0.0645 in assay [10]; 1.55 in assay [11]; 2.57 in [15]; -0.209 in assay [17]. For the same compound, the figures for the composite z-score in assay [18], in assay [19] and in assay [20] were 1.2, 1.11 and -0.0225, respectively. Further, the z-score in assay [8] is 0.0132 (inactive); in assay [12], 0.736 (inactive); in [13] it was -0.391 (inactive); in [14], 1.21 (inactive); in assay [16], 2.61 (inactive).

As for `CC(C)C[C@@H]1NC(=O)[C@@H]2C[C@H](C(=O)NCCCCCCNC(=O)CS)[C@H](c3ccc(O)cc3)N2C1=O`, the composite z-score in assay [1] is -0.0857; in assay [2], 1.48; in assay [3], -0.0202; in assay [4], 0.938; in assay [5], 0.604; in assay [6] it was 1.35. Besides, the composite z-score in assay [7] was 1.37; in assay [9], 0.694; in assay [10], -0.0346; in assay [11], 1.53; in assay [15], 2.93; in [17] it was 0.0277. For the same compound, the composite z-score was determined as 1.26 in [18], 1.11 in [19] and 0.0886 in [20]. The z-score in assay [8] is 0.0812 (inactive); in [12], 0.279 (inactive); in assay [13], 0.101 (inactive); in assay [14] it was 0.971 (inactive); in assay [16], 1.27 (inactive).

Consider `CCOC(=O)C[C@H]1[C@H](OC(=O)c2ccc(-c3ccccc3)cc2)[C@@H](NC(=O)c2ccc(-c3ccccc3)cc2)c2cc(OCCCO)ccc2N1C(=O)c1ccccc1`, for which the composite z-score in [1] is -0.326; in assay [2] it was 0.254; in assay [3], -0.0317; in [4] it was 0.573; in assay [5], 0.528; in assay [6] it was 0.534. For the same compound, the composite z-score in [7] was 0.905; in [9], 0.627; in assay [10] it was -0.213; in [11] it was 1.26; in assay [15] it was 1.69; in assay [17] it was -0.275. In addition, the results for the composite z-score in assay [18], in assay [19] and in assay [20] were 0.253, 1.07 and -0.183, respectively. Further, the z-score in assay [8] was -0.281 (inactive); in [12] it was 0.495 (inactive); in assay [13], 0.785 (inactive); in assay [14], 1.3 (inactive); in assay [16] it was -0.783 (inactive).

In the case of `CC(C)Cc1ccc(CN2CC[C@@H](NC(=O)c3ccccc3)C2)cc1`, the composite z-score in [1] is 0.0315; in assay [2], 0.481; in [3], -0.176; in assay [4], -0.102; in assay [5] it was -0.859; in [6], 0.638. For the same compound, the composite z-score in assay [7] is -0.368; in [9], -0.174; in [10], -0.13; in assay [11] it was -0.174; in assay [15], -0.0003; in assay [17], -0.167. The values for the composite z-score in assay [18], in assay [19] and in assay [20] were 0.666, -0.0255 and -0.157, respectively. For the same compound, the z-score in assay [8] was -0.623 (inactive); in [12], -0.216 (inactive); in [13], -21.2 (active); in assay [14], 0.237 (inactive); in assay [16], -0.219 (inactive).
